# Measured values: PubChem BioAssay AID1347076 (National Center for Advancing Translational Sciences (NCATS), 2019)
# Out of some 400,000 compounds screened, about 13,000 (3.2%) were called active. Where a call stands in place of a potency, no number is given. Not shown: some 18% with an inconclusive outcome. The call rests on the fitted dose curve; in most records, active means well fitted cell-killing curve with a large enough effect; inconclusive means small, poorly fitted or top-dose-only effect, or effect the other way; inactive means flat fitted curve, though single readings scatter. Many of the other results were omitted from the sample, so actives are more common in it than they were.
# Test: qHTS assay for MDR1-selective chemotherapeutics: Primary screen using the drug-selected MDR subline cells KB-V1; further: nearly all actives have a fitted effect of over 60% in size
# Settings: KB-V1 MDR cells viability, CellTiter-Glo, 72 h; series mostly up to 46.1 µM
# How it was run: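 Cytotoxicity via CellTiter-Glo luminescence after 72 h compound exposure at 37 degrees C. Cells: drug-selected KB-V1 line, DMEM phenol-red free plus 10% FBS. Compounds tested at multiple concentrations; normalized data fitted to concentration-effect curves.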
# Potency means the concentration at half of the fitted maximal effect.
row,SMILES,Potency
1,Cc1cc2cc(CN(Cc3cccs3)Cc3nnnn3CC3CCCO3)c(=O)[nH]c2cc1C (centres undefined),inactive
2,COc1ccc(CNC(=O)c2ccc(-c3cccnc3)c3ccoc23)cc1OC,18.4 µM (active)
3,COc1ccc(N)cc1NC(=O)CN1CCOCC1,inactive
4,Cc1ccc(-c2nc3ccc(Cl)cn3c2Cc2ccccc2)cc1,inactive
5,Cc1ccc(NC(=O)COC(=O)CN2CCSC2=O)cc1F,inactive
6,Cc1ccc(S(=O)(=O)CCC(=O)OCC(=O)N(C)C2CCS(=O)(=O)C2)cc1 (centres undefined),inactive
7,CN1CCN(C(CNC(=O)c2ccccc2F)c2ccc3c(c2)OCO3)CC1 (centres undefined),inactive
8,CCC(O)CNc1nc(-n2nc(C)cc2C)nc2sc3c(c12)CC(C)(C)OC3 (centres undefined),2.59 µM (active)
9,Cc1cccc(C(=O)OCC(=O)Nc2sccc2C(N)=O)c1C,inactive
10,CCN(CC(=O)Nc1ccc(OC)cc1)C(=O)c1ccc(=O)n(Cc2ccccc2)n1,18.4 µM (active)
11,COc1ccc(C(=O)Nc2ncc3c(n2)-c2ccccc2CC3)cc1,13 µM (active)
12,CC1=C(C(=O)N(C)C)CC(CC(=O)NCCc2ccccn2)C(=O)N1CCC1=CCCCC1 (centres undefined),inactive
13,COc1ccc(S(=O)(=O)N2CCC(C(=O)N3CCCC3)CC2)cc1C,inactive
14,Cc1ccc(-c2noc(CSc3nnc(-c4cccs4)n3C)n2)cc1,13 µM (active)
15,CCCC(=O)Nc1cc(OCC)c(NC(=O)NC2CCCCC2)cc1OCC,inactive
16,O=C(Nc1ncccc1O)c1ccc(C(=O)c2ccccc2)cc1,23.1 µM (active)
17,CCn1nc(C)c(/C=N/NC(=O)Cc2ccc(Cl)cc2)c1C,inactive
18,O=C(NCc1cccnc1)c1cccnc1Sc1ccc(Cl)cc1,18.4 µM (active)
19,COc1cccc(CNC(=O)CCC2CCCN(C(=O)c3cc(C)[nH]n3)C2)c1 (centres undefined),inactive
20,Cc1ccc(CCNC(=O)CN2C(=O)CSc3ccc(S(=O)(=O)N4CCOCC4)cc32)cc1,inactive
21,CN(C)c1ccc(/C=C/c2c3ccccc3nc3ccccc23)cc1,inactive
22,CCOC(=O)c1cccc(NC(=O)CCn2nnc3ccccc32)c1,8.2 µM (active)

row,SMILES,Potency
1,COc1ccc2cc(CNc3ccc(OC)c(OC)c3)c(=O)n(CC(=O)Nc3ccccc3F)c2c1,inactive
2,COCCNc1nc(NCc2ccc(NC(C)=O)cc2)c2sccc2n1,inactive
3,CC(C)Nc1ncnc2c1ncn2[C@H]1CN(Cc2ccncc2)C[C@@H](CO)O1,inactive
4,CCc1nc2ccc(C(=O)NC3CCN(Cc4ccccc4)CC3)cn2c1N(C)CCN1CCOCC1,inactive
5,CN(CC(=O)NCCc1ccccn1)S(=O)(=O)c1ccc(Cl)cc1,inactive
6,COc1ccc2ncc3c(-c4ccc(C)c(C)c4)nn(CC(=O)NC4CCCC4)c3c2c1,inactive
7,COC(=O)c1c(C)[nH]c(C(=O)NCCc2ccc(S(N)(=O)=O)cc2)c1C,inactive
8,O=C(NCc1ccccc1)C(=O)NCC(c1ccco1)S(=O)(=O)c1ccc(Cl)cc1 (centres undefined),inactive
9,O=c1oc(/C=C/c2ccccc2)nc2ccccc12,inactive
10,CC1(C(=O)Nc2cccnc2)Cc2c(-c3ccccc3)ccnc2O1 (centres undefined),inactive
11,CCC(=O)NCc1cc(-c2nn(C)c(=O)c3ccccc23)ccc1OC,inactive
12,O=C(CSc1nc2ccccc2c(=O)n1-c1ccc(F)cc1)NC1CC1,inactive
13,Cc1cc(C)n(-c2nc(C(F)(F)F)nc3ccccc23)n1,inactive
14,Cc1ccc(-c2nc3c(Cl)cc(C(F)(F)F)cn3c2Cc2cccc(Cl)c2)cc1,inactive
15,CCN(CC)CCN(C(=O)c1ccc(S(=O)(=O)N2CCOCC2)cc1)c1nc2cc3c(cc2s1)OCCO3,inactive
16,CCOC(=O)C1CCCN(C(=O)c2cc(-c3cccs3)oc2C)CC1 (centres undefined),inactive
17,Cc1cccc(C)c1NC(=O)C(c1cccc(F)c1)N1CCN(C)CC1 (centres undefined),inactive
18,O=C1NC[C@H](Cc2ccc(O)cc2)N(C[C@H]2CCCN2C[C@H](Cc2ccccc2)N2C[C@H](Cc3ccccc3)N(CCc3ccccc3)C(=O)C2=O)C1=O,inactive
19,CC(C)C1CC2=C(C(=O)OC(C)(C)O2)C(c2ccc(F)cc2)O1 (centres undefined),inactive
20,CNC(=S)N1N=C(c2ccccc2)CC1c1ccc(Br)cc1 (centres undefined),11.6 µM (active)
21,O=C(NCc1ccccn1)C1CCN(S(=O)(=O)c2ccc(Br)cc2)CC1,inactive
22,CN1CCN(C(=O)c2ccc(-c3cc4nc(NCc5cccnc5)n(C)c(=O)c4s3)cc2)CC1,inactive

row,SMILES,Potency
1,CN1CCN(c2ccc([N+](=O)[O-])c(Sc3nc4ccccc4[nH]3)c2)CC1,14.6 µM (active)
2,CN(CC(=O)NNC(=O)CNC(=O)c1ccccc1Cl)S(=O)(=O)c1ccc(Cl)cc1,inactive
3,COc1cc2c(cc1OC)C(Cc1cc(OC)c(OC)cc1[N+](=O)[O-])=NCC2,9.2 µM (active)
4,COC(=O)c1ccc(CN2C(=O)C(Cc3ccccc3)ON=C2c2ncccc2C)o1 (centres undefined),inactive
5,CC(=O)Nc1ccc(NC(=O)CSCc2cnn(-c3ccccc3)c2-n2cccc2)cc1,inactive
6,CCOc1ccccc1NC(=O)Cn1nnc(C(=O)NCc2cccs2)c1N,0.58 µM (active)
7,COc1ccc(NC(=O)c2nc(-n3nc(C)cc3C)ccc2Cl)cc1Cl,inactive
8,CC(=O)NC(c1cccc(F)c1)c1nc(-c2cccc(F)c2)cs1 (centres undefined),inactive
9,Cc1[nH]c2ccc(C(=O)N3CCN(C)CC3)cc2c1C,inactive
10,Nc1ccc(C(=O)N2CCN(S(=O)(=O)c3ccc(Cl)cc3)CC2)cc1[N+](=O)[O-],inactive
11,Cc1ccccc1NC(=O)c1ccc(COc2ccc3c(C)cc(=O)oc3c2)cc1,inactive
12,CCOC(=O)C1CCN(Cc2nnc(-c3cccc(Br)c3)o2)CC1,inactive
13,S=C(NN=Cc1ccccn1)Nc1ccccn1,inactive
14,COCCn1cnnc1SCC(=O)Nc1cccc(S(=O)(=O)N2CCCCC2)c1,inactive
15,Oc1c(Cl)cc(Cl)c(Cl)c1Cc1c(O)c(Cl)cc(Cl)c1Cl,5.17 µM (active)
16,COc1cc(C(=O)NCc2nnc(SCC(=O)c3ccc(Cl)cc3)o2)cc(OC)c1OC,inactive
17,N=c1n(Cc2ccc(Cl)cc2)c2ccccc2n1CC(O)c1ccco1 (centres undefined),20.6 µM (active)
18,Nc1[nH]c(C(=O)c2ccccc2)c(-c2ccncc2)c1C(=O)NCc1cccc2ccccc12,inactive
19,Cc1ccccc1-c1nc(NC(C)C)nc2cc(-c3ccccc3)sc12,inactive
20,Cc1cc(S(=O)(=O)NC2CCCC2)ccc1-n1cnnn1,inactive
